Measured values: publication PMC7862700, “An all-to-all approach to the identification of sequence-specific readers for epigenetic DNA modifications on cytosine”

Assays:
Test in all cases: DAPPL (digital affinity profiling via proximity ligation, sequencing); 10 mM Tris-HCl pH 7.5, 50 mM NaCl, 1 mM DTT, 4% glycerol, room temperature, 30 min; GST-TFs on glutathione beads, 16-mer random dsDNA library, 0.1% formaldehyde crosslink after washing; high values mean tight binding
FLI1 = target: T1, FLI1 (Homo sapiens, UniProt Q01543 1-452); conditions: protein: recombinant; tags: N-terminal GST; dsDNA, one strand shown
T1 sequence: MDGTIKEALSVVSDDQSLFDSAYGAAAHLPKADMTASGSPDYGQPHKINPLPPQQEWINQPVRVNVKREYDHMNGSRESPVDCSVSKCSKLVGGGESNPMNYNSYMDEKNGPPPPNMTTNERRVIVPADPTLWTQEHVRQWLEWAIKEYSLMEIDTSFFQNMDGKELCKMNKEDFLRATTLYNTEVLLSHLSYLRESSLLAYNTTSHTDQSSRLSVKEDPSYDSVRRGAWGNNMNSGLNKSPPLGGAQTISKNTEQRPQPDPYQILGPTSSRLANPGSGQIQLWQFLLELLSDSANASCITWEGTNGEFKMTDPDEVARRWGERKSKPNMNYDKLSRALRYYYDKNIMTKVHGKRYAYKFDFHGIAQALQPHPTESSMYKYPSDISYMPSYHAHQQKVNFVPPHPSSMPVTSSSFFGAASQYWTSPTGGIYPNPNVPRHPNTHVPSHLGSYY
Outline: (§1)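 A tag-only sample was pooled with DNA-barcoded human transcription factors that had been expressed in yeast as GST fusions and captured on glutathione beads. The pools were incubated for 30 min at room temperature with 200 nmole of a random double-stranded 16-mer DNA library in Tris/NaCl/DTT/glycerol buffer, then washed, crosslinked with 0.1% formaldehyde, proximity-ligated (BsaI/T4 ligase, 1 h, 37 °C), PCR-amplified and sequenced on an Illumina NextSeq500. Binding signal is each hexamer's read frequency for a factor divided by its frequency for the tag-only sample.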

ELK1 = target: T2, ELK1 (Homo sapiens, UniProt P19419 1-428); conditions: protein: recombinant; tags: N-terminal GST; dsDNA, one strand shown
T2 sequence: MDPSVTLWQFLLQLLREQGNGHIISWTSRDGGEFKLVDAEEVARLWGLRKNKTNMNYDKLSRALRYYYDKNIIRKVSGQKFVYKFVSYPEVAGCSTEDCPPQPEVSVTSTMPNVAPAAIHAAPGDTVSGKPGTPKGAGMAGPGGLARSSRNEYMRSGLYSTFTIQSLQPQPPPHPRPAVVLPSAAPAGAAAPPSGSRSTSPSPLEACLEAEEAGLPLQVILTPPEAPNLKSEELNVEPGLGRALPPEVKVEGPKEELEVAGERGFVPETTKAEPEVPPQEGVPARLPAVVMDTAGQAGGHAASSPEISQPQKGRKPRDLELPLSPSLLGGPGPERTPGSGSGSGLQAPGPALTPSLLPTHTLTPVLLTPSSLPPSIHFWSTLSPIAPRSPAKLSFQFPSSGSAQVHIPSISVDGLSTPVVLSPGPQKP
Outline: as §1

GABPA = target: T3, GABPA (Homo sapiens, UniProt Q06546 1-454); conditions: protein: recombinant; tags: N-terminal GST; dsDNA, one strand shown
T3 sequence: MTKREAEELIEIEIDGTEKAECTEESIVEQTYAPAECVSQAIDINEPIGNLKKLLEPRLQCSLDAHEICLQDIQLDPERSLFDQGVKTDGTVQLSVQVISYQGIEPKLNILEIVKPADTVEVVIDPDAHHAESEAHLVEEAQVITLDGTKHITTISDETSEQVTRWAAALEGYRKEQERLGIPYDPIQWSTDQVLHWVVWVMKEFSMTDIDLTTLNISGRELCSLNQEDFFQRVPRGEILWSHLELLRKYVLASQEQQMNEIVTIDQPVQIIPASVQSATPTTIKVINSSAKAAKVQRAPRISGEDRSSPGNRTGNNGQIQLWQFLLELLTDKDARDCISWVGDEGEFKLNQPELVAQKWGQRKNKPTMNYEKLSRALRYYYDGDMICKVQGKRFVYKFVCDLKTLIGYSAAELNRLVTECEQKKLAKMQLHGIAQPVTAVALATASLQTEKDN
Outline: as §1

ERG = target: T4, ERG (Homo sapiens, UniProt P11308 1-479); conditions: protein: recombinant; tags: N-terminal GST; dsDNA, one strand shown
T4 sequence: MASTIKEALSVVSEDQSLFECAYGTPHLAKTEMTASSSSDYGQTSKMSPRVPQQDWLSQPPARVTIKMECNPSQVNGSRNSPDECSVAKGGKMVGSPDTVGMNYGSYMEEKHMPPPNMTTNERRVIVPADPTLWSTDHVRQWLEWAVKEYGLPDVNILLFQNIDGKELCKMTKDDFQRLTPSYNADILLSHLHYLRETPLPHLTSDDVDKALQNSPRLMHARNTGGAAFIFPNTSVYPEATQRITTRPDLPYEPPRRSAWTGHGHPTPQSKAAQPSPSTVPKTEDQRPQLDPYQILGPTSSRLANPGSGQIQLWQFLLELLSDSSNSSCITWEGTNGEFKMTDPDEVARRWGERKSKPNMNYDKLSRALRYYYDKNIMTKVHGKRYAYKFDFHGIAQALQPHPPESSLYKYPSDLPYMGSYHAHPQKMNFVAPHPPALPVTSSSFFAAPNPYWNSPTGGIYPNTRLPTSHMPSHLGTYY
Outline: as §1

ELF1 = ELF1 (Homo sapiens, UniProt P32519 1-619); conditions: protein: recombinant; tags: N-terminal GST; dsDNA, one strand shown
Outline: as §1

EHF = target: T5, EHF (Homo sapiens, UniProt Q9NZC4 1-300); conditions: protein: recombinant; tags: N-terminal GST; dsDNA, one strand shown
T5 sequence: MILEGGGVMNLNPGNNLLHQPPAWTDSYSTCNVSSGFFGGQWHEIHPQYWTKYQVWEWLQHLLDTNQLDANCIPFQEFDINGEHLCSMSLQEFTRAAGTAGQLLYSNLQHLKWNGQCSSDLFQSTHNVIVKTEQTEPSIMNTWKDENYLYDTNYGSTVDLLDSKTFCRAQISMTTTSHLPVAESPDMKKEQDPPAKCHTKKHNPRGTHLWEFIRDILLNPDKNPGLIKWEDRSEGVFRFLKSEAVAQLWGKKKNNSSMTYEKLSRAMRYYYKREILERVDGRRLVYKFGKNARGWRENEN
Outline: as §1

SPI1 = SPI1 (Homo sapiens, UniProt P17947 1-270); conditions: protein: recombinant; tags: N-terminal GST; dsDNA, one strand shown
Outline: as §1

ELK3 = target: T6, ELK3 (Homo sapiens, UniProt P41970 1-407); conditions: protein: recombinant; tags: N-terminal GST; dsDNA, one strand shown
T6 sequence: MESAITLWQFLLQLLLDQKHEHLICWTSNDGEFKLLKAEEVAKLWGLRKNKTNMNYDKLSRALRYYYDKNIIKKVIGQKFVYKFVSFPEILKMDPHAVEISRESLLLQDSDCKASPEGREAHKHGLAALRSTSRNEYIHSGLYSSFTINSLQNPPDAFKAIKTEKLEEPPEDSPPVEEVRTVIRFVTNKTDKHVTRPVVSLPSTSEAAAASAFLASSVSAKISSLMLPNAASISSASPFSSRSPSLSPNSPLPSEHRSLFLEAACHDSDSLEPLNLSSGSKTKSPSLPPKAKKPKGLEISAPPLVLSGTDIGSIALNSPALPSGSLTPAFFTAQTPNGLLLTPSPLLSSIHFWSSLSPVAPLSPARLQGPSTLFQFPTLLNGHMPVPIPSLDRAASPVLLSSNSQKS
Outline: as §1

FEV = target: T7, FEV (Homo sapiens, UniProt Q99581 1-238); conditions: protein: recombinant; tags: N-terminal GST; dsDNA, one strand shown
T7 sequence: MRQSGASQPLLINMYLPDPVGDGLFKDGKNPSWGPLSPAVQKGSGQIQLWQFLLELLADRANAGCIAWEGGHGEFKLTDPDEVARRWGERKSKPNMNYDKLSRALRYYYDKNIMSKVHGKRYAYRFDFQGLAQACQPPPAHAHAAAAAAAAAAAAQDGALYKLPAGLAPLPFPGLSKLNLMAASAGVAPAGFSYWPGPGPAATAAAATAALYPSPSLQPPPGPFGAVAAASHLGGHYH
Outline: as §1

ETV5 = ETV5 (Homo sapiens, UniProt P41161 1-510); conditions: protein: recombinant; tags: N-terminal GST; dsDNA, one strand shown
Outline: as §1

HSF1 = HSF1 (Homo sapiens, UniProt Q00613 1-529); conditions: protein: recombinant; tags: N-terminal GST; chain copies: 3; dsDNA, one strand shown
Outline: as §1

SPIC = target: T8, SPIC (Homo sapiens, UniProt Q8N5J4 1-248); conditions: protein: recombinant; tags: N-terminal GST; dsDNA, one strand shown
T8 sequence: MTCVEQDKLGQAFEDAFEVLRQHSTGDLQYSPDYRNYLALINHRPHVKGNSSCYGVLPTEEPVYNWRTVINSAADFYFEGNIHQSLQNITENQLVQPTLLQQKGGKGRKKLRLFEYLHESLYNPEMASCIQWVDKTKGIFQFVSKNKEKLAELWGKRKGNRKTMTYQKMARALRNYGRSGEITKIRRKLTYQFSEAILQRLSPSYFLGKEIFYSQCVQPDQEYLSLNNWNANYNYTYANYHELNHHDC
Outline: as §1

ELF4 = ELF4 (Homo sapiens, UniProt Q99607 1-663); conditions: protein: recombinant; tags: N-terminal GST; dsDNA, one strand shown
Outline: as §1

ELK4 = target: T9, ELK4 (Homo sapiens, UniProt P28324-2 1-405); conditions: protein: recombinant; tags: N-terminal GST; dsDNA, one strand shown
T9 sequence: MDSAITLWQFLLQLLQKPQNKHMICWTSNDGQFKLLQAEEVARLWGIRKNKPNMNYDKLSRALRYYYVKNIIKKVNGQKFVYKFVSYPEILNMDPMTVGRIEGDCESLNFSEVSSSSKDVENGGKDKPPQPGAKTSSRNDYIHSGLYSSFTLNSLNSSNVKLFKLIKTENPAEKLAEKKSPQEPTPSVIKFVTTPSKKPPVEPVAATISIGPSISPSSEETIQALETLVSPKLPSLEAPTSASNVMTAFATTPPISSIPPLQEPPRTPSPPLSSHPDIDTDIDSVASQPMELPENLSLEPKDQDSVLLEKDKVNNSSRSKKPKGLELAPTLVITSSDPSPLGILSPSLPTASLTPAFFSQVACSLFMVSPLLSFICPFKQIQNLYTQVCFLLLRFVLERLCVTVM
Outline: as §1

ETV2 = target: T10, ETV2 (Homo sapiens, UniProt O00321 1-342); conditions: protein: recombinant; tags: N-terminal GST; dsDNA, one strand shown
T10 sequence: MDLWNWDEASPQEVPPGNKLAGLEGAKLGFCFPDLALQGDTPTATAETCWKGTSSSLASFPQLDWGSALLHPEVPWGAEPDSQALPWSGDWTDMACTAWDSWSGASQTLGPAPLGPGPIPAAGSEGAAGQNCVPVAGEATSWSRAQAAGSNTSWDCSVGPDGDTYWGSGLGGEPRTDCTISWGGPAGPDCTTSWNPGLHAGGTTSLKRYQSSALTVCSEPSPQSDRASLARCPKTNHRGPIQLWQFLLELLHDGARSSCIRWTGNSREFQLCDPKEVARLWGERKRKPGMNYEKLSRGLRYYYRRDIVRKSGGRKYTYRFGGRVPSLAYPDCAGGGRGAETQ
Outline: as §1

ELF3 = target: T11, ELF3 (Homo sapiens, UniProt P78545 1-371); conditions: protein: recombinant; tags: N-terminal GST; dsDNA, one strand shown
T11 sequence: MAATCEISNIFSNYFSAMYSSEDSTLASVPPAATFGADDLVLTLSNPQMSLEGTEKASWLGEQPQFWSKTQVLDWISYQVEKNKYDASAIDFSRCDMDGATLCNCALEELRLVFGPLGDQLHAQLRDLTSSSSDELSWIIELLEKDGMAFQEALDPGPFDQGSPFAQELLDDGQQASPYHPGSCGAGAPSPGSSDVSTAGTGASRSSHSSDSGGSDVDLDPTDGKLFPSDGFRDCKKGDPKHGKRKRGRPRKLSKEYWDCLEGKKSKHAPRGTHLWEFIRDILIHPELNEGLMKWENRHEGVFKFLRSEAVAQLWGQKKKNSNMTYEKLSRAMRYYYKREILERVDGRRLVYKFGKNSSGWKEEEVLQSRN
Outline: as §1

ETV1 = ETV1 (Homo sapiens, UniProt P50549 1-477); conditions: protein: recombinant; tags: N-terminal GST; dsDNA, one strand shown
Outline: as §1

SPIB = SPIB (Homo sapiens, UniProt Q01892 1-262); conditions: protein: recombinant; tags: N-terminal GST; dsDNA, one strand shown
Outline: as §1

Sequence of ELF1 (P32519 whole entry): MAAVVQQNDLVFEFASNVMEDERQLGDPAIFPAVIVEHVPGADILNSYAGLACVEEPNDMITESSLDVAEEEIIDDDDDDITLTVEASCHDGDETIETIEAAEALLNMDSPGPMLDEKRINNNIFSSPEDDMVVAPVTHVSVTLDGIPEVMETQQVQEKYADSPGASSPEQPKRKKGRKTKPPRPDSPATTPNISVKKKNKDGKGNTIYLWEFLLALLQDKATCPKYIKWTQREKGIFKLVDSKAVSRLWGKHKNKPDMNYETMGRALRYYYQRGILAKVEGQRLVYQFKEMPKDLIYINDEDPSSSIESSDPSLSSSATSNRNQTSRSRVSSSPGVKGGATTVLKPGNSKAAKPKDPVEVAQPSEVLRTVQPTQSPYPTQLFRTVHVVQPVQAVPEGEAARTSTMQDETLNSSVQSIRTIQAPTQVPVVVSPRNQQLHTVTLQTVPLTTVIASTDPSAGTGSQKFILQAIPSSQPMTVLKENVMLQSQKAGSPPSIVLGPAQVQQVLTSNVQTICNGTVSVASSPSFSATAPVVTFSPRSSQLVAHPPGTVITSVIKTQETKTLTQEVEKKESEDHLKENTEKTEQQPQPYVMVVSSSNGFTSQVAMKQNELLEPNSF
Sequence of HSF1 (Q00613 whole entry): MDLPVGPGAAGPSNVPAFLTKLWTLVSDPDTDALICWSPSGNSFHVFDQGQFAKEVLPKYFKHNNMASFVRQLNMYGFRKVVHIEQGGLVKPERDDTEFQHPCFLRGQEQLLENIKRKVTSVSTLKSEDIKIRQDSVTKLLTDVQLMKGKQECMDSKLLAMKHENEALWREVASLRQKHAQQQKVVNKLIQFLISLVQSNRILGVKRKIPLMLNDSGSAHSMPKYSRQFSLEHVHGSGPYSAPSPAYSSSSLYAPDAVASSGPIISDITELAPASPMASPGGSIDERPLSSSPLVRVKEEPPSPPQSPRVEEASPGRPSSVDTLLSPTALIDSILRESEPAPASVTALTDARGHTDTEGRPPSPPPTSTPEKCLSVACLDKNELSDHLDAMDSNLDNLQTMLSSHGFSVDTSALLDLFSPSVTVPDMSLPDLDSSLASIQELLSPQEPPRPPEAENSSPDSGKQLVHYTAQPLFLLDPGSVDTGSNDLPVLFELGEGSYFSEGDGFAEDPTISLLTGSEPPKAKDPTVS
Sequence of ELF4 (Q99607 whole entry): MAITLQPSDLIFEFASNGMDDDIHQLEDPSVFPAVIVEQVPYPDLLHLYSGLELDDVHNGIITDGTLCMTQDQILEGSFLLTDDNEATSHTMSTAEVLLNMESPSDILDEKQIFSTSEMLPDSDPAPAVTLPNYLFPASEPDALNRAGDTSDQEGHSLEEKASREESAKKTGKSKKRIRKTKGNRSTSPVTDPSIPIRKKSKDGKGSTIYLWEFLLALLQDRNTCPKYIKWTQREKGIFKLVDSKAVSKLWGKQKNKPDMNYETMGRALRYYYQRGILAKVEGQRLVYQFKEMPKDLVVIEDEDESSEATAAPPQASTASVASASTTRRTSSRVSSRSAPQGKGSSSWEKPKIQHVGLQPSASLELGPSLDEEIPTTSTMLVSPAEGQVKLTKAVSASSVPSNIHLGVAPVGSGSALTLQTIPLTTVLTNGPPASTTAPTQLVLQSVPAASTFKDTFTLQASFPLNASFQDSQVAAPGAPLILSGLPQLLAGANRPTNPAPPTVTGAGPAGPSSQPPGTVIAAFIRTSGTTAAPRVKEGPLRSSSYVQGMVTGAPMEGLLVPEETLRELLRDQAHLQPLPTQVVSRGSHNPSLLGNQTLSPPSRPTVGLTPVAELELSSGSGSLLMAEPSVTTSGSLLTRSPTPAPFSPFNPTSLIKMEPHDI
Sequence of ETV1 (P50549 whole entry): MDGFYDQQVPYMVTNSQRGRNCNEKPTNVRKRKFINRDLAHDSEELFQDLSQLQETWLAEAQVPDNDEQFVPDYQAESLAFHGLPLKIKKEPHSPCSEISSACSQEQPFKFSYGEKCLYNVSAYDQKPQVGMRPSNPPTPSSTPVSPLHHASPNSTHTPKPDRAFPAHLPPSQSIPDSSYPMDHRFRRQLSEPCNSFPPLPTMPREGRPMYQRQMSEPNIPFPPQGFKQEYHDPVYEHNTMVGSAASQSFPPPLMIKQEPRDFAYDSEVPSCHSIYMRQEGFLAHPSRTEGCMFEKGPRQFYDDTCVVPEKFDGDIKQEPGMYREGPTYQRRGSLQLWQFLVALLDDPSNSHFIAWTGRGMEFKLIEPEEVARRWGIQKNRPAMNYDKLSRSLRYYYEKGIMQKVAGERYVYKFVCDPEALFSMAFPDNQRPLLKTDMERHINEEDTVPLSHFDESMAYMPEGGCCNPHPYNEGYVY
Sequence of ETV5 (P41161 whole entry): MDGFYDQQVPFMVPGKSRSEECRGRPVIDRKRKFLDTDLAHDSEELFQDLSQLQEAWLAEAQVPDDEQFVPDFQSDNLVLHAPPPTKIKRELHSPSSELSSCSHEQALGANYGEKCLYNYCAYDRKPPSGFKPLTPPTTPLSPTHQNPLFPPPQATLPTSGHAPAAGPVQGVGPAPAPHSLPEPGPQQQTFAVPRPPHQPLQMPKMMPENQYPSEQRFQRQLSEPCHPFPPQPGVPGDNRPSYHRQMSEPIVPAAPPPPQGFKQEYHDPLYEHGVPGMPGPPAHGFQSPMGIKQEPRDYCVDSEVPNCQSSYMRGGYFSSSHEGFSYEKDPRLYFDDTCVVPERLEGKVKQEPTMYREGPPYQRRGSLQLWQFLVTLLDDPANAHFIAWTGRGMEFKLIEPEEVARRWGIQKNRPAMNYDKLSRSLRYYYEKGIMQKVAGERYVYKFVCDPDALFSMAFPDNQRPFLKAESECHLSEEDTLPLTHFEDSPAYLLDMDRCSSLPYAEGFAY
Sequence of SPIB (Q01892 whole entry): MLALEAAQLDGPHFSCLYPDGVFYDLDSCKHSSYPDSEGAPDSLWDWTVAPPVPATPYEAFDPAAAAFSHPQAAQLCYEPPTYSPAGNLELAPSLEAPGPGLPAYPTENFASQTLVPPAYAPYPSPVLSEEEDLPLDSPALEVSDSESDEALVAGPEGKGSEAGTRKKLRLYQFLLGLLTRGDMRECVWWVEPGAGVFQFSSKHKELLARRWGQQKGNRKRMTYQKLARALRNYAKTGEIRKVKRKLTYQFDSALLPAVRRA

Sequence	binding signal (FLI1)	binding signal (ELK1)	binding signal (GABPA)	binding signal (ERG)	binding signal (ELF1)	binding signal (EHF)	binding signal (SPI1)	binding signal (ELK3)	binding signal (FEV)	binding signal (ETV5)	binding signal (HSF1)	binding signal (SPIC)	binding signal (ELF4)	binding signal (ELK4)	binding signal (ETV2)	binding signal (ELF3)	binding signal (ETV1)	binding signal (SPIB)
CGCTAG	1.07 fold enrichment (6-mer frequency, TF over GST control)	1.06 fold enrichment (6-mer frequency, TF over GST control)	1.09 fold enrichment (6-mer frequency, TF over GST control)	1.03 fold enrichment (6-mer frequency, TF over GST control)	1.04 fold enrichment (6-mer frequency, TF over GST control)	1.12 fold enrichment (6-mer frequency, TF over GST control)	1.09 fold enrichment (6-mer frequency, TF over GST control)	1.3 fold enrichment (6-mer frequency, TF over GST control)	1.06 fold enrichment (6-mer frequency, TF over GST control)	1.02 fold enrichment (6-mer frequency, TF over GST control)	1.29 fold enrichment (6-mer frequency, TF over GST control)	1.03 fold enrichment (6-mer frequency, TF over GST control)	1.11 fold enrichment (6-mer frequency, TF over GST control)	1.09 fold enrichment (6-mer frequency, TF over GST control)	1.19 fold enrichment (6-mer frequency, TF over GST control)	1.01 fold enrichment (6-mer frequency, TF over GST control)	1.03 fold enrichment (6-mer frequency, TF over GST control)	
GTGCTC	1.26 fold enrichment (6-mer frequency, TF over GST control)	1.18 fold enrichment (6-mer frequency, TF over GST control)	1.25 fold enrichment (6-mer frequency, TF over GST control)	1.2 fold enrichment (6-mer frequency, TF over GST control)	1.19 fold enrichment (6-mer frequency, TF over GST control)	1.22 fold enrichment (6-mer frequency, TF over GST control)	1.36 fold enrichment (6-mer frequency, TF over GST control)		1.11 fold enrichment (6-mer frequency, TF over GST control)	1.15 fold enrichment (6-mer frequency, TF over GST control)	1.05 fold enrichment (6-mer frequency, TF over GST control)	1.21 fold enrichment (6-mer frequency, TF over GST control)	1.12 fold enrichment (6-mer frequency, TF over GST control)	1.05 fold enrichment (6-mer frequency, TF over GST control)	1.16 fold enrichment (6-mer frequency, TF over GST control)	1.26 fold enrichment (6-mer frequency, TF over GST control)	1.29 fold enrichment (6-mer frequency, TF over GST control)	1.3 fold enrichment (6-mer frequency, TF over GST control)
